High-throughput results from PubChem.
LGR2 inh – blocks bursicon-induced cAMP signaling via Drosophila LGR2; HEK293 LGR2, CRE-luciferase, bursicon-stimulated, 4 h; inhibition, % at 9.99 µM; actives 0.35% (n = 380,000);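 active = drop in luminescence signal, shown as inhibition above about 50% in the replicate tests, limit read from the data, passing the limit was not always enough; inconclusive = probably only some replicates passing the limit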;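 also: agonist challenge used bursicon conditioned medium at about half maximal strength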
KKLEB tox – counter-screen for CF NF-kB inhibitors: cytotoxicity; KKLEB CF airway cells viability, ATPlite luminescence, overnight; active compounds read low; cells stimulated with P. aeruginosa culture filtrate; activity change (cytotoxicity), % at 5 µM; actives 0.36% (n = 360,000); AID 602141;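 active = corrected activity change at or below -50% at 5 µM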
PAX8 reporter – lowers PAX8-driven luciferase in RMG-I cells | actives 1.2% (n = 360,000) | AID 652154 | RMG-I TPO-luciferase reporter, SteadyGlo, 24 h | inhibition, % at 12.6 µM;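 active = mean replicate inhibition at least 60% with every replicate also reaching 60%; inconclusive = only one of the two criteria is met; inactive = mean below 60% and not all replicates reaching 60%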;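 also: luciferase light reporting Pax8 driven TPO promoter activity; plate controls were median of neutral control wells for no effect and mitoxantrone controls for full effect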
CF NFkB inh – cystic fibrosis NF-kB activation inhibition. KKLEB NF-kB-GFP reporter, PAF-induced, GFP fluorescence overnight. inhibition, % at 5 µM. actives 0.86% (n = 360,000). AID 588850;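 active = at least 50% inhibition at 5 µM, scaled per plate between neutral and stimulator controls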;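 also: PAF is a Pseudomonas aeruginosa culture filtrate used as stimulus; plate controls were PAF-stimulated DMSO wells for no effect and unstimulated DMSO wells for full effect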
Shn3 inh set2 – inhibitors of Schnurri-3 3'UTR reporter in osteoblasts; actives 0.52% (n = 360,000); inhibition, % at 12.5 µM; Clone20 osteoblast Shn3 3'UTR firefly luciferase, 24 h;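 active = mean inhibition of at least 75% with every replicate also reaching 75%; inconclusive = mean inhibition at least 75% but some replicate below; inactive = mean inhibition below 75%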;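 also: 0% = median of neutral control wells and 100% = pilot-screen positive control compound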
EWS-Fli block – blocks EWS/Fli oncoprotein-driven transcription; A673 NR0B1-luciferase reporter, viability-normalised; inhibition, % at 12.6 µM; actives 0.67% (n = 350,000); AID 651661;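 active = mean inhibition of at least 50% after viability correction, with every replicate also passing that limit; inconclusive = mean reaches 50% but only one of two replicates passes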;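 also: firefly luciferase signal divided by Alamar Blue viability fluorescence both relative to DMSO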
CF NFkB inh conf – CF NF-kB inhibition confirmation, single concentration; shares compounds with CF NFkB inh; KKLEB CF airway cells, PAF-induced NF-kB-GFP fluorescence, overnight; inhibition, % at 5 µM; actives 64% (n = 1,300); in the data active = inhibition above about 40%;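 also: stimulus PAF is a Pseudomonas aeruginosa filtrate and not platelet activating factor; plate controls were DMSO wells with stimulus for no effect and unstimulated DMSO wells for full effect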
* hit, by the source's call; ? = inconclusive; nt = no result given. This is a sample that favours compounds with a hit; in the whole collection about 2% have one here.

SMILES | LGR2 inh | KKLEB tox | PAX8 reporter | CF NFkB inh | Shn3 inh set2 | EWS-Fli block | CF NFkB inh conf
O=C(O)CCS(=O)(=O)c1nc(-c2cccs2)cc(C(F)(F)F)n1 | -0.7 | -1.2 | nt | 16.5 | -18.1 | -8.2 | nt
CN(C)/C=C/C(=O)c1ccc2noc(-c3ccccc3)c2c1 | 4.1 | -4.3 | 6.6 | 56.8* | -4.1 | -17.9 | 82.3*
Cc1ccccc1-c1ccc(CN2C(C)C(=O)N(Cc3cn(Cc4ccco4)nn3)CCS2(=O)=O)cc1 (centres undefined) | -9.0 | 7.0 | 13.2 | 60.1* | -6.3 | -7.4 | 19.2
Cc1ccnc(NC(=O)CSc2cc(=O)n(C)c3ccccc23)c1 | nt | -25.5 | nt | 88.0* | 8.6 | nt | 52.3*
COc1ccc(CN2C(=O)C(C)Nc3ncnc(N4CCN(c5ccccc5)CC4)c32)cc1 (centres undefined) | 8.3 | -12.6 | -9.3 | 11.7 | 0.2 | -4.3 | nt
Cc1ccc(S(=O)(=O)N(C)C[C@H]2Oc3ccc(NC(=O)Cc4cn(C)c5ccccc45)cc3CC(=O)N([C@H](C)CO)C[C@@H]2C)cc1 | -2.4 | nt | -0.8 | nt | nt | 6.4 | nt
CC=Cc1ccc2n(c1=O)C[C@H]1[C@H](CO)[C@@H](C(=O)N3CCc4ccccc4C3)[C@@H]2N1CCC (mixture of isomers) | -8.8 | nt | nt | nt | nt | -5.3 | nt
Nc1nc(Cl)cc(NCCc2ccc(O)cc2)n1 | -29.2 | -5.8 | -4.5 | 12.6 | 21.2 | -7.8 | nt
Cc1ccc(S(=O)(=O)N(C)C[C@@H]2OCCCC[C@H](C)Oc3ccc(NC(=O)Nc4ccc(C(F)(F)F)cc4)cc3C(=O)N([C@H](C)CO)C[C@@H]2C)cc1 | -13.2 | nt | ? | nt | nt | 13.4 | nt
CCOC(=O)c1c(C)[nH]c(C)c1C(=O)CSc1nc2ccccc2c(=O)n1-c1ccc(CC)cc1 | -0.1 | -19.1 | -17.5 | 55.9* | 89.8* | nt | 36.7
Nc1ncnc(Nc2ccc(F)cc2)n1 | 12.9 | -13.3 | -24.6 | 2.6 | -29.9 | nt | nt
CCOC(=O)/C=C/C(=O)Nc1cc(S(=O)(=O)Nc2ccc(OC)cc2)ccc1N1CCOCC1 | -5.0 | -9.1 | 98.2* | 63.3* | 9.5 | -4.8 | 36.2
CCc1c(C)nc2ccc(Br)cc2c1SCCC#N | 30.6 | -18.8 | -3.4 | 73.2* | 11.7 | -1.6 | 89.2*
C[C@@H]1CN([C@@H](C)CO)C(=O)CCCn2cc(nn2)CO[C@@H]1CN(C)C(=O)Nc1cccc(C(F)(F)F)c1 | -17.0 | nt | -14.6 | nt | nt | 0.0 | nt
COc1ccc2[nH]c3c(c2c1)CC(C)NC3=O (centres undefined) | 28.4 | -5.8 | -15.8 | 60.8* | 13.0 | 16.0 | 70.6*
COC(=O)c1cn(NC(=O)C2CCC(C)CC2)c(=O)c2ccccc12 (centres undefined) | nt | 5.1 | 13.4 | 2.7 | 0.8 | nt | nt
N#C[C@@H]1[C@H](c2ccc(-c3ccccc3F)cc2)[C@H](CO)N1C(=O)C1CCC1 | 5.3 | nt | 3.0 | nt | nt | 2.4 | nt
CCN1CCN(Cc2ccc(NC(=O)c3ccc(C)c(NC(=O)N4CCNC4=O)c3)cc2C(F)(F)F)CC1 | -2.7 | -1.2 | -16.5 | 50.3* | 7.0 | -2.7 | 60.1*
O=C(Nc1c(Cl)ccc2nsnc12)c1ccc(Br)o1 | -3.8 | -3.3 | 3.4 | 14.2 | -4.0 | 9.6 | nt
COc1ccc(-c2nn(-c3ccccc3)cc2/C=N/NC(=O)c2ccc(Br)o2)cc1 | nt | 14.4 | nt | -24.8 | 15.8 | nt | nt
COc1ccc(/C=C2\COc3ccccc3C2=O)cc1OC | -22.4 | 1.8 | -14.6 | 11.7 | 11.5 | nt | nt
Cc1noc(C)c1S(=O)(=O)N(C)C[C@H]1OCCCC[C@@H](C)Oc2ccc(NS(=O)(=O)c3cn(C)cn3)cc2C(=O)N([C@@H](C)CO)C[C@H]1C | -3.2 | nt | -21.5 | nt | nt | -1.0 | nt
COc1ccc(COC(=O)C2=C(C)NC(=O)NC2c2ccc(OC)cc2)cc1 (centres undefined) | 8.9 | 7.8 | -1.0 | 52.8* | 12.7 | 3.0 | 51.2*
Cc1ccnc(NC(=O)CCCOc2cc(=O)n(C)c3ccccc23)c1 | 25.0 | 8.9 | 52.5 | 70.6* | -154.9 | 13.5 | 75.8*
Clc1nc(Cl)c2ncn(-c3ccccc3)c2n1 | -130.1 | -24.5 | -35.0 | 75.6* | -10.9 | -65.4 | -14.7
SMILES | LGR2 inh | KKLEB tox | PAX8 reporter | CF NFkB inh | Shn3 inh set2 | EWS-Fli block | CF NFkB inh conf
O=C(CSc1nc2ccccc2s1)NCCOc1ccc(Cl)cc1 | nt | -14.4 | nt | 4.7 | -5.3 | nt | nt
C[C@@H]1CN([C@H](C)CO)S(=O)(=O)c2ccc(C#Cc3ccccc3)cc2O[C@@H]1CN(C)C(=O)Cc1ccccn1 | 5.2 | nt | nt | nt | nt | -7.9 | nt
C[C@@H]1CN([C@H](C)CO)C(=O)c2cc(NC(=O)Nc3ccc(C(F)(F)F)cc3)ccc2O[C@H]1CN(C)S(=O)(=O)c1ccccc1 | 1.4 | 14.2 | 26.3 | 56.9* | 7.7 | 4.7 | 56.8*
Oc1ccc(CCNc2ncnc3ccc(Cl)cc23)cc1 | 23.7 | -2.2 | -24.0 | 70.2* | 88.0* | 2.2 | 89.4*
CCCNC(=O)N(C)C[C@H]1Oc2ncc(C#C[C@H](C)O)cc2C(=O)N([C@H](C)CO)C[C@H]1C | -3.2 | nt | nt | nt | nt | -6.2 | nt
CC(C)C(=O)N1CCN(c2ccc(NC(=O)c3ccc([N+](=O)[O-])o3)cc2Cl)CC1 | 18.1 | -12.1 | 88.3* | 69.3* | 96.2* | 61.2* | 24.3
C[C@@H]1CN([C@H](C)CO)C(=O)Cc2cc(NC(=O)CCC(F)(F)F)ccc2O[C@@H]1CN(C)S(C)(=O)=O | 7.6 | nt | -33.3 | nt | nt | -8.2 | nt
C/C=C/c1ccc2c(c1)O[C@@H](CN(C)C(=O)COC)[C@H](C)CN([C@H](C)CO)S2(=O)=O | 12.6 | nt | nt | nt | nt | -10.8 | nt
CCOC(=O)c1[nH]c2c(c1C)C(=O)CC(c1ccco1)C2 (centres undefined) | -31.5 | -18.8 | 82.8* | 56.7* | 11.4 | 31.5 | 80.4*
CCN1[C@H](C(=O)NCCCN(C)C)[C@@H](CO)[C@@H]2Cn3c(ccc(-c4cccc(F)c4)c3=O)[C@@H]21 | 5.3 | nt | nt | nt | nt | -13.8 | nt
CC(C)C(=O)Nc1ccc2c(c1)C(=O)N(C)[C@H]1CC[C@H](CC(=O)Nc3ccc(Cl)cc3)O[C@@H]1CO2 | -3.6 | nt | -5.4 | nt | nt | -0.7 | nt
COc1cccc(-c2sc3ccccc3c2-c2ccc(OCCN3CCCC3)cc2)c1 | -6.0 | -27.5 | -0.2 | 53.8* | 48.5 | 19.6 | 31.1
CCS(=O)(=O)c1ncc(Cl)c(C(=O)Nc2ccccc2OC)n1 | 11.6 | -36.1 | 5.1 | 85.0* | 96.8* | ? | 96.4*
N#Cc1ccsc1NC(=O)c1ccc(Cl)c([N+](=O)[O-])c1 | -28.1 | -25.4 | -18.9 | 50.3* | -36.0 | -29.0 | 68.2*
Cc1ccc(-c2ccc(CN3C(C)C(=O)N(Cc4cn(CC5CCCCC5)nn4)CCS3(=O)=O)cc2)cc1 (centres undefined) | nt | -23.7 | -5.9 | 75.6* | 17.6 | 11.5 | 40.0
COc1ccc(NC(=O)N[C@@H]2CC[C@H](CCn3cc(-c4ccccc4)nn3)O[C@@H]2CO)cc1 | 3.3 | nt | 6.6 | nt | nt | -1.0 | nt
COCCN(C[C@H]1[C@H](c2ccccc2)[C@@H](CO)N1C(C)=O)C(=O)c1ccncc1 | 14.6 | nt | 6.2 | nt | nt | -3.0 | nt
Cc1ccc2occ(/C=N/NC(=O)c3ccccc3Br)c(=O)c2c1 | 13.6 | 0.6 | -18.2 | 57.2* | 26.3 | -3.4 | 57.1*
